Assay results as given in PubChem BioAssay (NCI).
About 83,000 compounds went through this panel and 20% of them were active in at least one assay; those are over-represented in the sample as a whole.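 Growth was measured after 48 h exposure to one concentration of compound in 96-well plates. Values under 10 count as active.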 Unmarked numbers belong to inactive results. The source made the active and inactive calls.

These compounds were tested on SR leukemia (assay: NCI-60 one-dose screen, 48 h (100 = growth as untreated, 0 = no growth, -100 = all killed)). Conditions: 10 µM unless noted.

How did the growth turn out when `COc1ccc2[nH]cc(-c3csc4nc(-c5ccccc5)cn34)c2c1` was run?
Its growth is 20.1%.

`COc1cc(Cn2cc3c(c2)-c2onc(CN4CCCC4)c2CC3)cc(OC)c1OC` was tested. Which growth did it give?
Its growth is 97.9%.

Which growth does the source give for `COC(=O)/C=C/c1c(C2(C)NC(=O)c3ccccc3N2)c(=O)oc2ccc(Cl)cc12` (configuration not stated) here?
Its growth is 108%.

`COc1ccc(Cn2cc3c(c2-c2cc(OC)c(OC)c(OC)c2)CCc2c(CN4CCCC4)noc2-3)cc1` was tested. Which growth did it give?
Its growth is 29%.

Which growth does the source give for `COc1ccc(Cn2cc3c(c2-c2cc(OC)c(OC)c(OC)c2)CCc2c(CN4CCOCC4)noc2-3)cc1` here?
Its growth is 23.8%.

For `CCNC(=O)N1CCc2cc(OC)c(OCCc3ccc(OC)cc3)cc2C1c1ccc([N+](=O)[O-])cc1C` (configuration not stated), which growth is on record?
Its growth is 8.11% (active).

Which growth does the source give for `COc1ccc([C@@H]2[C@@H](O)C(=O)N2c2cc(OC)c(OC)c(OC)c2)cc1F` here?
The growth was 8.72% (active).

Which growth does the source give for `Cc1ccc(-c2nnc(SCc3ccc(O)c4ncccc34)n2-c2ccccc2)cc1` here?
The growth was 12.1%.

For `COc1cc2oc(-c3cccc(C(=O)N[C@@H](CC(C)C)C(=O)OC(C)(C)C)c3)cc(=O)c2c(OC)c1OC`, which growth is on record?
The growth was 42.1%.

`Cc1ccc(S(=O)(=O)N(CC[C@@H]2C[C@H]2c2cc3ccccc3o2)S(=O)(=O)c2ccc(C)cc2)cc1` was tested. Which growth did it give?
Its growth is 128%.

`Brc1ccccc1/C=N/Nc1nc(N/N=C/c2ccccc2Br)nc(N2CCOCC2)n1` was tested. Which growth did it give?
Its growth is 63.9%.

For `CC1=NC2=NC(=O)/C(=C3/N=C(C)C=C(c4ccccc4)N3N)NN2C(c2ccccc2)=C1`, which growth is on record?
Its growth is 116%.

For `CN(C)CCN(C)c1ccc2ncc(C#Cc3cncc(C(=O)Nc4ccc(CN5CCN(C)CC5)c(C(F)(F)F)c4)c3)n2n1`, which growth is on record?
Its growth is -17.4% (active).

For `COc1cc(Cn2cc3c(c2)-c2onc(CN4CCOCC4)c2CC3)cc(OC)c1OC`, which growth is on record?
Its growth is 114%.

For `Cc1cc(-c2ccc(Cl)cc2)n(Cc2nnc(SCC(=O)Nc3ccc(S(N)(=O)=O)cc3)n2-c2ccc([N+](=O)[O-])cc2)n1`, which growth is on record?
Its growth is 72.5%.

How did the growth turn out when `COc1ccc(C(=O)CSc2nc3c(c(Nc4ccc(S(N)(=O)=O)cc4)n2)CCCC3)cc1` was run?
Its growth is 69.6%.

Which growth does the source give for `CCn1c(SCC(=O)Nc2cccc(C(=O)/C=C/c3cc(OC)c(OC)c(OC)c3)c2)nc2ccccc2c1=O` here?
The growth was 5.81% (active).

`Nc1ncc(-c2ccc(NS(=O)(=O)c3ccc(Cl)c(Cl)c3)cc2)[nH]1` was tested. Which growth did it give?
Its growth is 76.6%.

For `COc1cc(-c2nnc(SCc3ccc(O)c4ncccc34)n2-c2ccccc2)cc(OC)c1OC`, which growth is on record?
Its growth is 15.5%.

Which growth does the source give for `Oc1ccc(CSc2nnc(-c3ccc(Cl)cc3)n2-c2ccccc2)c2cccnc12` here?
Its growth is 31%.

How did the growth turn out when `CS(=O)(=O)Nc1cc(-c2ccc3ncc(C#N)c(NCc4ccccc4O)c3c2)cnc1Cl` was run?
Its growth is 6.89% (active).

Which growth does the source give for `NS(=O)(=O)c1ccc(Nc2cc(-c3ccccc3)nc(SCC(=O)c3ccccc3)n2)cc1` here?
The growth was 101%.

For `c1ccc(C(c2nc3ncncc3[nH]2)N2CSc3nc4ccccc4n3C2)cc1` (configuration not stated), which growth is on record?
The growth was 111%.

How did the growth turn out when `COCCNc1ccc2ncc(C#Cc3cncc(C(=O)Nc4ccc(CN5CCN(C)CC5)c(C(F)(F)F)c4)c3)n2n1` was run?
Its growth is -6.69% (active).

With `O=c1c2ccccc2nc(COc2ccccc2)n1NS(=O)(=O)c1ccc(Cl)cc1` as the compound, how does the growth read?
The growth was 57.6%.

`NC(N)=Nc1ccc(Oc2cccc(Nc3ccc(Cl)c(C(F)(F)F)c3)c2)cn1` was tested. Which growth did it give?
The growth was -54.6% (active).

For `O=C1CC(=O)N2CSCN(C(c3ccccc3)c3nc4ncncc4[nH]3)C2=N1` (configuration not stated), which growth is on record?
The growth was 118%.

With `COc1cc(/C=N/NC(=O)c2cn(C3CC3)c3c(OC)c(N4CC5CCCNC5C4)c(F)cc3c2=O)ccc1O` (configuration not stated) as the compound, how does the growth read?
The growth was -13.4% (active).

How did the growth turn out when `C[C@H](CCC(=O)NCc1ccc(C(=O)Nc2ccccc2N)cc1)[C@H]1CC[C@H]2[C@@H]3[C@@H](O)C[C@@H]4C[C@H](O)CC[C@]4(C)[C@H]3CC[C@]12C` was run?
Its growth is 63.4%.

`N#Cc1cn(Cc2ccc(Cl)cc2Cl)c(C(=O)c2ccc(Br)cc2)c1N` was tested. Which growth did it give?
The growth was 99.5%.

For `CCNC(=O)N1CCc2cc(OC)c(OCCc3ccc(OC)nc3)cc2C1c1ccc(OC)cc1C` (configuration not stated), which growth is on record?
The growth was 10.9%.

For `C=CCn1c(-c2nc3ccc(C(=C(C#N)C#N)c4ccccc4)cc3[nH]2)cc2cc(Br)ccc21`, which growth is on record?
The growth was 50.5%.

Which growth does the source give for `Cc1ccc(S(=O)(=O)NCCNc2nc(Nc3ccc(N4CCN(C)CC4)cc3)nc3ccsc23)cc1` here?
Its growth is 18.1%.

For `COc1cc2nc(Cl)nc(Nc3cccc(C4=Nc5c(N)nc(N)nc5NC(c5ccc(Cl)cc5)C4)c3)c2cc1OC` (configuration not stated), which growth is on record?
The growth was -8.05% (active).

The compounds below were run on RPMI-8226 leukemia in the same assay as above. Conditions: 10 µM unless noted.

With `COc1ccc2[nH]cc(-c3csc4nc(-c5ccccc5)cn34)c2c1` as the compound, how does the growth read?
The growth was 5.78% (active).

With `COc1cc(Cn2cc3c(c2)-c2onc(CN4CCCC4)c2CC3)cc(OC)c1OC` as the compound, how does the growth read?
Its growth is 88%.

With `COC(=O)/C=C/c1c(C2(C)NC(=O)c3ccccc3N2)c(=O)oc2ccc(Cl)cc12` (configuration not stated) as the compound, how does the growth read?
The growth was 94.7%.

For `Cc1ccc2c(c1)Oc1nc(N)c(C#N)c(N)c1C2Sc1ccc(F)cc1` (configuration not stated), which growth is on record?
The growth was -24.1% (active).

How did the growth turn out when `COc1ccc(Cn2cc3c(c2-c2cc(OC)c(OC)c(OC)c2)CCc2c(CN4CCCC4)noc2-3)cc1` was run?
The growth was 21%.

`COc1ccc(Cn2cc3c(c2-c2cc(OC)c(OC)c(OC)c2)CCc2c(CN4CCOCC4)noc2-3)cc1` was tested. Which growth did it give?
The growth was 28.3%.

For `CCNC(=O)N1CCc2cc(OC)c(OCCc3ccc(OC)cc3)cc2C1c1ccc([N+](=O)[O-])cc1C` (configuration not stated), which growth is on record?
The growth was 20.7%.

`COc1ccc([C@@H]2[C@@H](O)C(=O)N2c2cc(OC)c(OC)c(OC)c2)cc1F` was tested. Which growth did it give?
The growth was 21.5%.

Which growth does the source give for `Cc1ccc(-c2nnc(SCc3ccc(O)c4ncccc34)n2-c2ccccc2)cc1` here?
Its growth is 7.99% (active).

With `COc1cc2oc(-c3cccc(C(=O)N[C@@H](CC(C)C)C(=O)OC(C)(C)C)c3)cc(=O)c2c(OC)c1OC` as the compound, how does the growth read?
The growth was 37.4%.

For `Cc1ccc(S(=O)(=O)N(CC[C@@H]2C[C@H]2c2cc3ccccc3o2)S(=O)(=O)c2ccc(C)cc2)cc1`, which growth is on record?
Its growth is 101%.

`Brc1ccccc1/C=N/Nc1nc(N/N=C/c2ccccc2Br)nc(N2CCOCC2)n1` was tested. Which growth did it give?
The growth was 65%.

`CC1=NC2=NC(=O)/C(=C3/N=C(C)C=C(c4ccccc4)N3N)NN2C(c2ccccc2)=C1` was tested. Which growth did it give?
The growth was 111%.

For `CN(C)CCN(C)c1ccc2ncc(C#Cc3cncc(C(=O)Nc4ccc(CN5CCN(C)CC5)c(C(F)(F)F)c4)c3)n2n1`, which growth is on record?
Its growth is -33.9% (active).

How did the growth turn out when `NC(N)=Nc1ccc(Oc2cccc(Nc3ccc(Br)c(C(F)(F)F)c3)c2)cn1` was run?
The growth was -40% (active).

`COc1cc(Cn2cc3c(c2)-c2onc(CN4CCOCC4)c2CC3)cc(OC)c1OC` was tested. Which growth did it give?
Its growth is 91%.

For `Cc1cc(-c2ccc(Cl)cc2)n(Cc2nnc(SCC(=O)Nc3ccc(S(N)(=O)=O)cc3)n2-c2ccc([N+](=O)[O-])cc2)n1`, which growth is on record?
Its growth is 64.3%.

Which growth does the source give for `COc1ccc(C(=O)CSc2nc3c(c(Nc4ccc(S(N)(=O)=O)cc4)n2)CCCC3)cc1` here?
The growth was 83.6%.

`CCn1c(SCC(=O)Nc2cccc(C(=O)/C=C/c3cc(OC)c(OC)c(OC)c3)c2)nc2ccccc2c1=O` was tested. Which growth did it give?
The growth was -7.09% (active).

`Nc1ncc(-c2ccc(NS(=O)(=O)c3ccc(Cl)c(Cl)c3)cc2)[nH]1` was tested. Which growth did it give?
Its growth is 59.1%.

With `Cc1nn(-c2ccccc2)c2ncnc(N/N=C/c3ccccc3O)c12` as the compound, how does the growth read?
The growth was 20.4%.

With `COc1cc(-c2nnc(SCc3ccc(O)c4ncccc34)n2-c2ccccc2)cc(OC)c1OC` as the compound, how does the growth read?
Its growth is 3.25% (active).

For `Oc1ccc(CSc2nnc(-c3ccc(Cl)cc3)n2-c2ccccc2)c2cccnc12`, which growth is on record?
Its growth is 16.4%.

How did the growth turn out when `CCc1ccc(SC2c3ccc(N(CC)CC)cc3Oc3nc(N)c(C#N)c(N)c32)cc1` (configuration not stated) was run?
The growth was -29.6% (active).

For `CS(=O)(=O)Nc1cc(-c2ccc3ncc(C#N)c(NCc4ccccc4O)c3c2)cnc1Cl`, which growth is on record?
Its growth is -21% (active).

With `NS(=O)(=O)c1ccc(Nc2cc(-c3ccccc3)nc(SCC(=O)c3ccccc3)n2)cc1` as the compound, how does the growth read?
The growth was 93.7%.

How did the growth turn out when `c1ccc(C(c2nc3ncncc3[nH]2)N2CSc3nc4ccccc4n3C2)cc1` (configuration not stated) was run?
Its growth is 104%.

How did the growth turn out when `COCCNc1ccc2ncc(C#Cc3cncc(C(=O)Nc4ccc(CN5CCN(C)CC5)c(C(F)(F)F)c4)c3)n2n1` was run?
The growth was -26.7% (active).

For `O=c1c2ccccc2nc(COc2ccccc2)n1NS(=O)(=O)c1ccc(Cl)cc1`, which growth is on record?
Its growth is 95.6%.

Which growth does the source give for `NC(N)=Nc1ccc(Oc2cccc(Nc3ccc(Cl)c(C(F)(F)F)c3)c2)cn1` here?
The growth was -29.6% (active).

Which growth does the source give for `O=C1CC(=O)N2CSCN(C(c3ccccc3)c3nc4ncncc4[nH]3)C2=N1` (configuration not stated) here?
The growth was 107%.

For `COc1cc(/C=N/NC(=O)c2cn(C3CC3)c3c(OC)c(N4CC5CCCNC5C4)c(F)cc3c2=O)ccc1O` (configuration not stated), which growth is on record?
The growth was -25% (active).

With `C[C@H](CCC(=O)NCc1ccc(C(=O)Nc2ccccc2N)cc1)[C@H]1CC[C@H]2[C@@H]3[C@@H](O)C[C@@H]4C[C@H](O)CC[C@]4(C)[C@H]3CC[C@]12C` as the compound, how does the growth read?
Its growth is 5.86% (active).

For `N#Cc1cn(Cc2ccc(Cl)cc2Cl)c(C(=O)c2ccc(Br)cc2)c1N`, which growth is on record?
The growth was 111%.

How did the growth turn out when `CCNC(=O)N1CCc2cc(OC)c(OCCc3ccc(OC)nc3)cc2C1c1ccc(OC)cc1C` (configuration not stated) was run?
The growth was 31.4%.

Which growth does the source give for `C=CCn1c(-c2nc3ccc(C(=C(C#N)C#N)c4ccccc4)cc3[nH]2)cc2cc(Br)ccc21` here?
The growth was 35.7%.

Which growth does the source give for `Cc1ccc(S(=O)(=O)NCCNc2nc(Nc3ccc(N4CCN(C)CC4)cc3)nc3ccsc23)cc1` here?
Its growth is 84.2%.

With `COc1cc2nc(Cl)nc(Nc3cccc(C4=Nc5c(N)nc(N)nc5NC(c5ccc(Cl)cc5)C4)c3)c2cc1OC` (configuration not stated) as the compound, how does the growth read?
Its growth is -18.9% (active).
